# Bioassay records from PubChem.
# GLP1R cytotox – cytotoxicity counter-screen for GLP-1 receptor inverse agonists; HEK293 cAMP-luciferase reporter cells, luminescence, 24 h; Potency, µM (series often up to 38.3 µM), for inactives: at the highest dose activity change, negative = inhibition, usual class: inhibitors; 0.13% of 410,000 active; AID 624418;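 also: loss of luciferase light is scored as toxicity; % is scaled to controls: 0 for no effect and ±100 for the full control effect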
#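 Step one: seed cells (200 cells/uL, DMEM with 10% Nu serum, 1% pen-strep). Step two: 12-hour incubation at 37 deg C. Step three: pin 23 nL compound, incubate 24 hr. Step four: add luciferase reagent, read luminescence 12 min later.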
# GLP1R inv ag – GLP-1 receptor (human) inverse agonism; P43220; HEK293 GLP-1R CRE-luciferase, luminescence, 24 h; GLP-1R form is constitutively active; Potency, µM (series often up to 38.3 µM), for the others: top-dose activity change, negative = inhibition, actives largely listed as inhibitors; 1.6% of 410,000 active; also: % is scaled to controls: 0 for no effect and ±100 for the full control effect; nearly all actives have a fitted effect of over 55% in size
# Target sequence (P43220 whole entry, looked up): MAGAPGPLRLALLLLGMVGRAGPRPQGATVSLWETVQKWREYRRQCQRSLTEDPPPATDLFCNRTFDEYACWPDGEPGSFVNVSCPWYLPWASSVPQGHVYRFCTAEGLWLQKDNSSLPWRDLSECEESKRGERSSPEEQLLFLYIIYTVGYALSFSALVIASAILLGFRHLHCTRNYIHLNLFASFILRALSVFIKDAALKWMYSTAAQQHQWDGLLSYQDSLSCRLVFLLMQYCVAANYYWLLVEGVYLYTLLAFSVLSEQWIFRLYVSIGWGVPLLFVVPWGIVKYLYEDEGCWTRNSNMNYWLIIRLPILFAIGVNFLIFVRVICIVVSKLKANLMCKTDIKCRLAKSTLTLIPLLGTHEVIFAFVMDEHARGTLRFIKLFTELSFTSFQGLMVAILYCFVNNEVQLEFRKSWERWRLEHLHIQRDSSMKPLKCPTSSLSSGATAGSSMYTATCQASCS
#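 Constitutively active GLP-1R drives a cAMP-responsive luciferase in stably transfected HEK293 cells; test compounds are added after overnight (12 h) attachment and left 24 hr, and signal loss in luminescence marks inhibition.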
# GLP1R ag – agonists of human GLP-1 receptor | P43220 | HEK293 GLP-1R CRE-luciferase, luminescence, 4-6 h; cells express a hypersensitive GLP-1R form | Potency, µM (doses to about 45.6 µM), for the others: at the highest dose activation, actives largely listed as activators | 0.007% of 380,000 active; also: % of control where 0% means no effect
# ClpP mod – qHTS Assay for Activators of ClpP. ATP-dependent Clp protease proteolytic subunit (Bacillus subtilis (strain 168)), P80244. purified B. subtilis ClpP, FRET peptide cleavage, 20 min. Potency, µM (series often up to 57.5 µM), for inactives: at the highest dose activity change, negative = active. 1.9% of 340,000 active; active = well fitted falling curve with a large enough effect; inconclusive = small, poorly fitted or top-dose-only effect; inactive = no such curve, though single readings can be large or run the other way; also: the source files actives as falling curves though it sought activators and does not explain the sign; nearly all actives have a fitted effect of over 65% in size
# Target sequence (P80244 whole entry, looked up): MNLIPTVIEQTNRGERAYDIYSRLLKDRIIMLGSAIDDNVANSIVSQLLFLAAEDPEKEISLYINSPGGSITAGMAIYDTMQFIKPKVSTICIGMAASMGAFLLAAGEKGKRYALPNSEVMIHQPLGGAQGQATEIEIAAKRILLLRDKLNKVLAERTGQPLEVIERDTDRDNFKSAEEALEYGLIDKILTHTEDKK
#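 ClpP 10 microg/mL final, pH 8 Tris/KCl buffer with BSA, glycerol, Tween-20; compound pinned in; FRET-FV substrate; RT 20 min; Ex320/Em430; ΔFRET vs ADEP 5.8 microM, DMSO, no enzyme.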
# An asterisk follows results filed as active; ? = inconclusive; · = not tested or not shown; [ ] = another dose, or the depositor's remark. An excerpt weighted towards active compounds, which were near 3.2% of everything screened. Unless noted, calls follow the shape of the dose curve; as a rule, active = well fitted curve in the direction sought with a large enough effect; inconclusive = small, poorly fitted or top-dose-only effect, or another doubt; inactive = no such curve, though single readings can be large; an effect the other way counts as inactive or inconclusive. Potency is read from the fitted curve at half-maximal effect.
SMILES,GLP1R cytotox,GLP1R inv ag,GLP1R ag,ClpP mod
Cc1cc2nnc(SC(C)C)n2c2ccccc12,0%,44%,30%,28µM*
COc1ccccc1-n1cnc2cc(NCc3ccccc3O)ccc21,-14%,?,7%,-13%
CCCCC1OC23CCCCC2C(C#N)(C(=N)O3)C1(C#N)C#N (centres undefined),104%,8%,-16%,?
COC(=O)c1[nH]c2ccc(C)cc2c1NC(=O)NC1CCCCC1,-13%,-29%,8%,?
CCOc1ccc(NCc2cccn2-c2nnc(N3CCC(C(=O)NCc4ccccc4Cl)CC3)s2)cc1,0%,?,·,1%
COc1ccc(-c2nc(CS(=O)CC(=O)NCCc3ccc(C)cc3)c(C)o2)cc1OC (centres undefined),-4%,96%,?,4%
COC(=O)C1=C(C(=O)OC)[C@@H]2N(Cc3ccccc3)c3ccccc3[C@@]23C[C@@H](C(=O)OC)N(C(=O)c2cccs2)C3=N1,-22%,?,-3%,-3%
Cc1ccc(S(=O)(=O)c2nnn3c2nc(NC2CCCCCC2)c2sccc23)cc1C,-3%,38%,·,-19%
COc1cccc(Cn2cccc(NC(=O)Nc3cccc(C#N)c3)c2=O)c1,1%,11%,-5%,28µM*
C[C@H](O)[C@@H]1CN2CCc3c([nH]c4ccc(-c5ccc6c(c5)OCO6)cc34)[C@@H]2C[C@@H]1N(C)C(=O)Nc1cc(Cl)cc(Cl)c1,?,2.8µM*,-4%,-5%
COC(=O)c1[nH]c2ccccc2c1NC(=O)CN1CCN(C/C=C/c2ccccc2)CC1,?,?,7%,22µM*
CC(C)Oc1ccc(Br)cc1/C=N\NC(N)=S,2.5µM*,3.2µM*,0%,-14%
O=S(=O)(c1ccccc1)c1nc(-c2ccccc2Cl)oc1N1CCCCCC1,2%,?,·,-30%
COC(=O)C1C(=O)c2c([nH]c(C(=O)OC3CCCCC3)c2C)CC1C (centres undefined),3%,?,11%,-2%
COc1ccc(C)cc1S(=O)(=O)Nc1cc(Cl)ccc1Cl,11%,8.9µM*,-34%,-1%
C[C@@H]1CC=C[C@@H]2[C@H]1C(=O)N(Cc1ccccc1)[C@H]2c1ccccc1Br,1%,-11%,1%,-3%
CCCCc1cc2c(=O)c(C(=O)OC)c[nH]c2cc1OCc1ccccc1,·,·,1%,·
Cc1ccc(C(=O)C2CCN(C(=O)c3ccc(C)cc3)CC2)cc1,0%,8.9µM*,-7%,-2%
O=C(Nc1cccc(Cl)c1)Nc1csc([N+](=O)[O-])c1,?,6.3µM*,-2%,·
O=C(COc1coc(CN2CCc3ccccc3C2)cc1=O)N1CCOCC1,7%,27%,1%,28µM*
Cn1c(=S)c2[nH]c(SCCN3CCCC3)nc2n(C)c1=O,?,5.6µM*,-5%,-3%
O=C(NCc1ccccc1)c1nccnc1CO,1%,8%,0%,16µM*
O=C(O)c1cc(N2C(=O)C3C4C=CC(C4)C3C2=O)ccc1NCc1cccnc1 (centres undefined),8%,-6%,-7%,35µM*
Cc1csc(N/N=C/c2ccccc2F)n1,-14%,12%,15%,·
O=C1NC(=O)c2c(NC(=O)C3CCCO3)cccc21 (centres undefined),-6%,-15%,8%,16µM*
SMILES,GLP1R cytotox,GLP1R inv ag,GLP1R ag,ClpP mod
COc1ccc(N(Cc2cc(=O)[nH]c3ccccc23)C(=O)CCl)cc1,-26%,-30%,-4%,·
Fc1ccc(-c2nc3ccc(Br)cn3c2Cc2ccccc2)cc1,-13%,8.9µM*,17%,-11%
CCCN(C)CCCOc1cc2nc(N3CCCN(C)CC3)nc(NC3CCN(C)CC3)c2cc1OC,·,·,·,4%
CC(NC(=O)CN1CCN(Cc2cccc(F)c2)CC1)c1ccccc1 (centres undefined),13%,-30%,-3%,0%
CCOC(=O)c1c(CSc2ccc(CC)cc2)oc2ccc(O)c(CN(C)C)c12,?,2.5µM*,18%,·
Cc1cccc2[nH]c3c(N4CCC5(CC4)OCCO5)ncnc3c12,-17%,0%,13%,?
COc1cc(/C=C2\C=Cc3ccccc32)cc(OC)c1OC,·,·,·,0%
N#Cc1nc(-c2ccccc2Cl)oc1N1CCOCC1,4%,177%,24%,8.9µM*
CCOC(=O)C1CCN(C(=O)CSCc2nc(-c3ccc(OCC)cc3)oc2C)CC1,9%,?,8%,28µM*
CCn1cc(C(=O)NCCCN2CCC(C)CC2)c(=O)c2cc(S(=O)(=O)N(C)C3CCCCC3)ccc21,?,10µM*,7%,-2%
Nc1c2c(nc3ccccc13)N(c1ccccc1)CC2,?,?,16%,16µM*
Cc1ccc(NC(=O)[C@@H](c2ccccc2)N2Cc3ccccc3C2=O)cc1,-7%,?,1%,0%
COC(=O)c1ccc(-c2ccco2)n1Cc1nc(-c2ccc(OC)c(OC)c2)oc1C,-28%,10µM*,1%,?
O=C(COc1ccccc1)Nc1ccc(N2CCCCC2)cc1,-2%,10%,10%,·
CCOCCCNC(=S)N(Cc1ccccc1)Cc1nc2ccccc2c(=O)[nH]1,11%,1%,22%,0%
CC1CCN(S(=O)(=O)c2ccc3c(c2)N(CC(=O)NC(C)C)C(=O)CO3)CC1,-14%,2%,·,-2%
O=C(NCCCn1ccnc1)c1ccc2ccccc2c1,-4%,6%,0%,-4%
COc1ccc(C(=O)Cc2nnc(C)s2)cc1,-18%,8%,-4%,20µM*
COc1ccc(S(=O)(=O)N2c3cc(C)ccc3OCC2C(C)(C)C)cc1 (centres undefined),-22%,5µM*,-1%,-2%
C/C(CC(=O)Nc1ccc(N(C)C)cc1)=N\NC(=O)c1ccc(Cl)cc1Cl,16%,8%,1%,1%
COc1ccc(CN(CCC(C)C)S(=O)(=O)c2ccccc2Br)cc1,19%,11µM*,1%,-5%
CCN(Cc1nc2ccccc2c(=O)[nH]1)C(=O)COc1ccccc1Cc1ccccc1,-25%,13µM*,17%,·
CCn1c(NCc2ccc(N(C)C)cc2)nc2ccccc21,3%,0%,18%,-9%
O=C(NCc1ccco1)c1ccccc1NS(=O)(=O)c1ccc2c(c1)OCCO2,-1%,25%,-10%,32µM*
COc1ccc(C2CC(c3cccs3)=NN2C(=O)CSC2=NCCS2)cc1 (centres undefined),-21%,?,5%,4%
Cc1ccc(S(=O)(=O)Nc2ccccc2C(=O)Nc2nc(-c3ccc(F)cc3)cs2)cc1,?,3.2µM*,-18%,16µM*
CCOc1cc(S(=O)(=O)NC2CC2)c(OCC)cc1-n1cnnn1,-5%,7%,-6%,32µM*
CC1CCC(NC(=O)c2ccc3c(c2)OCO3)CC1 (centres undefined),-2%,4µM*,0%,-3%
